This note sets out measurements from PubChem BioAssay AID449762 (Southern Research Specialized Biocontainment Screening …, 2010).

Screen size: about 330,000 compounds; about 1,900 (0.58%) were called active. Not shown: some 4% with an inconclusive outcome. Rule as the data show it: inconclusive = inhibition above about 70% without an active follow-up result; inactive = below that. The list is a sample of the results. Potency and affinity values are given separately.

Usually inhibition stands for the drop in the measured response relative to a control, in per cent.

The assay is described as follows: M. tuberculosis growth inhibition, HTS (AID 449762).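 Also: bacterial growth assessed after seven days of incubation.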 To be noted: M. tuberculosis H37Rv growth inhibition, 7H9 media; at 25 µM; stronger effect = higher value.
Turning to `O=c1cnnc(Nc2ccc(Nc3ccccc3)cc2)[nH]1`, the inhibition was 14% (inactive).
Consider `CC(C)c1ccc(NC(=O)CCS(=O)(=O)c2cccc3nonc23)cc1`, for which the inhibition was 6.08% (inactive).
Regarding `O=C(C1CCC1)N1CCN(S(=O)(=O)c2ccc(F)cc2)CC1`, the inhibition is -11% (inactive).
`CCOc1ccc(/C=C2/C(=N)N3OC(C)=CC3=NC2=O)cc1OC`: the inhibition is 2.41% (inactive).
For `CN(CCO)c1cc(N2CCC3(CC2)OCCO3)c2nonc2c1[N+](=O)[O-]`, the inhibition was -10.9% (inactive).
Regarding `CN(CCO)c1cc(N2CCCCC2)c2nonc2c1[N+](=O)[O-]`, the inhibition was -7.07% (inactive).
With `Cc1cc(C)cc(NC(=O)CCn2c(=S)[nH]c3ccccc3c2=O)c1`, the inhibition is 3.81% (inactive).
Regarding `Cc1cccc(OCCCCNCc2ccccc2)c1`, the inhibition was 0.71% (inactive).
To `Clc1ccc(Cl)c(OCCCCNCc2ccccc2)c1` belongs 6.87% (inactive).
Consider `COc1cc(Br)c(/C=C/c2ccc3cccc(O)c3n2)cc1OC`, for which the inhibition was 15.4% (inactive).
Take `COc1ccc(Br)cc1/C=C/c1ccc2cccc(O)c2n1`: the inhibition was 69.8% (inactive).
Take `On1c(-c2ccc(Cl)cc2)nc2ccccc21`: the inhibition was 67.2% (inactive).
On to `COc1cc(CNn2nnnc2N)cc(Br)c1OCc1c(Cl)cccc1Cl`, for which the inhibition is 0.85% (inactive).
The value for `Cc1ccc(N2CCN(S(=O)(=O)N3CCCCC3)CC2)cc1C` was -2.98% (inactive).
For the compound `CCOC(=O)C1=C(C)NC(SCC(=O)Nc2cc(C)on2)=C(C#N)C1c1cccs1` (stereo unspecified), the inhibition was -1.09% (inactive).
As for `CCOC(=O)C1=C(C)NC(SCC(N)=O)=C(C#N)C1c1cccs1` (stereo unspecified), the inhibition was -3.02% (inactive).
As to `O=C(COC(=O)c1cc(=O)[nH]c2ccccc12)NC(=O)c1ccccc1`, the inhibition was -1.53% (inactive).
To `COc1ccc(Nc2nc(CC(C)=O)ns2)cc1OC` belongs -2.22% (inactive); to `O=C1CN(C(=O)CN2C(=O)NC(c3ccccc3)(c3ccccc3)C2=O)c2ccccc2N1`, -4.74% (inactive).
As to `CC(=O)N1CCN(C(=O)c2ccc(-c3cccc(C(F)(F)F)c3)o2)CC1`, the inhibition is -1.68% (inactive).
As to `O=C(c1ccc(-c2cccc(C(F)(F)F)c2)o1)N1CCCCCCC1`, the inhibition is 4.53% (inactive).
For `CCCCS(=O)(=O)N1CCC(C(=O)Oc2ccccc2OC)CC1`, the inhibition was 28.5% (inactive).
In the case of `Cc1ccc(C(C(=O)Nc2ccc3c(c2)OCO3)N(C)C(=O)Cc2c[nH]c3ccccc23)cc1` (stereo unspecified), the inhibition is -1.34% (inactive).
Turning to `C/C(=C\C(=S)Nc1ccccc1)Nc1cccc2ccccc12`, the inhibition is 64.1% (inactive).
To `C/C(=C\C(=S)Nc1ccccc1)Nc1ccccc1` belongs 3.81% (inactive).
Consider `O=C(CC1CCCCC1)NCCCN1CCOCC1`, for which the inhibition was -0.7% (inactive).
For `O=C(CSc1nc2[nH]c(=O)cc(O)c2s1)Nc1ccc(Br)cc1`, the inhibition is -3.77% (inactive).
As for `CC(=O)N1CCc2cc(Br)cc(S(=O)(=O)NCC3CCCO3)c21` (stereo unspecified), the inhibition was 0.13% (inactive).
To `COc1cc2cc(C(=O)N(C)Cc3ccccc3)[nH]c2cc1OC` belongs 6.88% (inactive); to `COCCCn1c(SCc2ccc(OC)cc2)nc2cc(OC)c(OC)cc2c1=N`, -4.77% (inactive); to `COCCCn1c(SCc2ccccc2)nc2cc(OC)c(OC)cc2c1=N`, -2.27% (inactive).
Consider `O=C(CN1C(=O)NC2(CCCC2)C1=O)OCc1cccc(Br)c1`, for which the inhibition was -6.4% (inactive).
Consider `O=C(NC1CCSc2ccccc21)c1ccccc1F` (stereo unspecified), for which the inhibition is 12.7% (inactive).
The value for `O=C(NC1CCSc2ccccc21)c1ccccc1Cl` (stereo unspecified) was 43.4% (inactive); that for `COc1ccc(OCc2n[nH]c(=S)n2-c2ccc(C)cc2)cc1` was 3.01% (inactive); that for `Cc1cc(=O)[nH]c(N/N=C/c2c(C)nn(-c3ccc(F)cc3)c2Cl)n1` was 0.52% (inactive).
For the compound `Oc1ccc(N=Nc2n[nH]c(-c3ccc(Br)cc3)n2)cc1`, the inhibition was 4.79% (inactive).
To `Cc1ccc(-c2nc(N=Nc3ccc(O)cc3)n[nH]2)cc1` belongs 4.83% (inactive).
`CCC(CO)Oc1cc(NC(=O)c2ccc(N)cc2)c2ncn(C(C)C)c2c1` (stereo unspecified): the inhibition was 4.76% (inactive).
For `COc1ccc(-c2cn[nH]c2-c2ccc(OCc3ccc([N+](=O)[O-])cc3)cc2O)cc1`, the inhibition was 8.94% (inactive).
The value for `CCOc1ccc(-c2[nH]ncc2-c2ccccc2)c(O)c1` was 9.38% (inactive); that for `COc1ccc(-c2[nH]ncc2-c2ccc(Cl)cc2)c(O)c1` was 41.7% (inactive).
`O=[N+]([O-])c1ccc(COc2ccc(-c3[nH]ncc3-c3ccccc3)c(O)c2)cc1`: the inhibition is -2.72% (inactive).
As for `Cc1cc(N2C(=O)C3CC=CCC3C2=O)cc(C)c1Br` (stereo unspecified), the inhibition is 4.22% (inactive).
For `CC(=NNC(=O)c1ccc(NS(=O)(=O)c2ccc(Br)cc2)cc1)c1cccnc1`, the inhibition was 9.29% (inactive).
As for `CC(C)Cc1nc2sc3c(=O)[nH]cnc3c2c2c1CCCC2`, the inhibition is 1.08% (inactive).
Regarding `CCN(CC)C(=O)CNC(=S)N(CCCN1CCOCC1)Cc1cccs1`, the inhibition is 1.2% (inactive).
Consider `CCc1cc(-c2[nH]ncc2-c2ccc([N+](=O)[O-])cc2)c(O)cc1OC`, for which the inhibition is 1.64% (inactive).
`CCCn1c(NC(=S)Nc2ccccc2)nc2ccccc21`: the inhibition was 2.43% (inactive).
For the compound `CCCCn1c(NC(=S)Nc2ccccc2)nc2ccccc21`, the inhibition was 2.6% (inactive).
To `CSc1nc2ccsc2c(=O)n1-c1ccccn1` belongs -2.21% (inactive); to `CCn1c(C)nc2cc(C(=O)OCCC(F)(F)F)ccc21`, -1.06% (inactive); to `CCn1c(C)nc2cc(C(=O)OC)ccc21`, -7.44% (inactive).
Take `COc1ccccc1C(=O)NC(CCSC)C(=O)OCC(=O)N1CCCC1=O` (stereo unspecified): the inhibition is -5.17% (inactive).
Consider `COc1ccc(-c2c(C#Cc3ccsc3)c3cc(-c4ccc5cc[nH]c5c4)ccc3n2C)cc1`, for which the inhibition is -6.96% (inactive).
`CN(C)CCN(Cc1ccccc1)C(=O)[C@H](Cc1ccccc1)N1C(=O)c2ccccc2C1=O`: the inhibition is -1.93% (inactive).
The value for `COc1ccc(NC(=O)CSc2nc(SC)ns2)c(OC)c1` was 4.38% (inactive).
As for `CSc1nsc(SCC(=O)Nc2ccccc2C(N)=O)n1`, the inhibition was 2.11% (inactive).
Regarding `O=C1/C(=C/c2ccc([N+](=O)[O-])cc2)C=C(c2ccccc2)N1c1ccccc1`, the inhibition was 10.5% (inactive).
In the case of `O=C(O)c1cccc(N2C(=O)/C(=C/c3ccc([N+](=O)[O-])cc3)C=C2c2ccccc2)c1`, the inhibition was 7.59% (inactive).
Consider `COc1ccc(-n2c(SCC(=O)N3CCc4ccccc43)nnc2-c2c[nH]c3ccccc23)cc1`, for which the inhibition was 7.85% (inactive).
